PfHsp90 yeast 2 – growth inhibition of PfHsp90-expressing yeast, primary screen, antimalarial PfHsp90 inhibitor project, S. cerevisiae, BacTiter-Glo luminescence, single point, set 2; BacTiter-Glo ATP, 48 h; yeast lacking PDR1 and PDR3 efflux regulators; inhibition, % at 9.4 µM; 310,000 tested, 0.32% active;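 active = every replicate shows inhibition above about 80%, whatever the replicate mean, limit read from the data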
SKKanGAS inh – S. pyogenes SKKanGAS growth inhibitors in kanamycin, primary screen, streptokinase expression inhibitor project, SKKanGAS strain, BacTiter-Glo luminescence; 6 h; inhibition, % at 7.5 µM; 300,000 tested, 1.3% active;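 active = mean replicate score, as percent of positive control median, at least 50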;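 note: strain carries kanamycin resistance gene driven by streptokinase promoter and grows in 40 µg/ml kanamycin; loss of luminescence reflects streptokinase promoter inhibition or plain growth inhibition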
NLRP3 yeast inh – NALP3 inflammasome inhibitors in reconstituted yeast, primary screen, luminescence, uHTS. Yeast reconstituted NLRP3/ASC/caspase-1, beta-gal luminescence, 24 h. inhibition, % at 10 µM. 330,000 tested, 0.39% active. AID 2825, 2010;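 active = inhibition of 50% or more; inactive = inhibition below 50%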
tim10-1 inh – growth inhibitors of tim10-1 mutant yeast, primary screen, luminescence, uHTS; 330,000 tested, 2.2% active; S. cerevisiae tim10-1 ts strain growth, BacTiter-Glo, 24 h; inhibition, % at 20 µM;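 active = inhibition of at least 40%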;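 note: mutant grown at 25 °C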
TIM10 inh – growth inhibitors of isogenic TIM10 control yeast, primary screen, counter-screen for tim10-1 yeast inhibitor project, luminescence, uHTS; S. cerevisiae TIM10 strain growth, BacTiter-Glo luminescence, 24 h; inhibition, % at 10 µM; 330,000 tested, 1.4% active;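 active = inhibition of 40% or more at the single tested concentration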;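 note: wild-type TIM10 isogenic control strain grown at permissive 25 °C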
tim23-1 inh – growth inhibitors of tim23-1 mutant yeast, primary screen, luminescence, uHTS; S. cerevisiae tim23-1 growth, BacTiter-Glo luminescence, 24 h; inhibition, % at 20 µM; 330,000 tested, 1.3% active;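 active = growth inhibition of the mutant yeast at or above 50%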;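 note: temperature-sensitive mutant grown at 25 °C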
TIM10 conf – growth inhibitors of wild-type TIM10 yeast, confirmation, counter-screen for tim10-1 synthetic lethality project, single concentration, luminescence, S. cerevisiae | shares compounds with TIM10 inh | S. cerevisiae tim10 strain growth, BacTiter-Glo luminescence, 24 h | inhibition, % at 10 µM | 4,600 tested, 63% active;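 active = inhibition of yeast growth at or above a set limit in either of two replicates at 10 µM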; note: this counterscreen used the strain with wild-type TIM10
Of the large screens only hits and unclear results are named; the others gave an inactive call (follow-up assays come after a bar, where shown). An excerpt weighted towards active compounds, which were near 4.5% of everything screened.

O=C(NCc1ccccc1Cl)c1cc2c(s1)CS(=O)(=O)C2	none
Cc1cccc(NC(=O)CSc2nnc(CNC(=O)c3ccco3)o2)c1	none
COC(=O)c1ccccc1NC(=O)CCCN1C(=O)C(c2ccccc2)Oc2cccnc21 (configuration not stated)	none
O=C(Nc1ccc2oc(-c3ccccc3)nc2c1)c1ccccc1F	TIM10 inh 65.2 | TIM10 conf 53.8
Cc1ccc(C(=O)O/N=C/c2c(N3CCOCC3)n(C)c3ccccc23)cc1	TIM10 inh 42.2 | TIM10 conf 32.0
CCC(C)(C)NC(=O)CN(Cc1ccc2c(c1)OCO2)C(=O)CCC(=O)Nc1cc(C)ccn1	none
O=c1oc2ccccc2c(Nc2cccc3ccccc23)c1[N+](=O)[O-]	TIM10 inh 49 | TIM10 conf 36
S=C(NCc1ccccc1Cl)Nc1ccccc1Cl	TIM10 inh 43 | TIM10 conf 38
O=C(Nc1ccc2nsnc2c1)N1CCCCC1	none
O=C(Cn1nc(C(=O)O)c2ccccc2c1=O)NC12CC3CC(CC(C3)C1)C2	TIM10 inh 68 | TIM10 conf inactive
O=C(Nc1nc(-c2ccccc2)cs1)C1COc2ccccc2O1 (configuration not stated)	TIM10 inh 41.1 | TIM10 conf 34.9
C=CCn1cccc(C(=O)Nc2ccc(SC)cc2)c1=O	none
COc1ccc(O)c(-c2cc(-c3cccc(Br)c3)n[nH]2)c1	PfHsp90 yeast 2 94.4, SKKanGAS inh 56.4, TIM10 inh 52.7 | TIM10 conf 62.5
O=c1[nH]c(C2CCN(S(=O)(=O)c3ccc4c(c3)OCCO4)CC2)nc2c1nnn2Cc1ccc(F)cc1	none
O=C(NCC(c1cccs1)N1CCOCC1)c1cccc([N+](=O)[O-])c1 (configuration not stated)	none
O=[N+]([O-])c1cccc(NN=Nc2ccccc2)c1	TIM10 inh 41 | TIM10 conf 31
O=c1cc(-c2ccccc2O)nc(-c2ccccc2)[nH]1	none
CC(c1ccc(F)cc1)n1c(-c2ccc3ccccc3n2)n[nH]c1=S (configuration not stated)	TIM10 inh 45.6 | TIM10 conf inactive
CC(C)(C)c1cc(NCCCn2ccnc2)n2ncc(-c3ccc(Cl)cc3)c2n1	SKKanGAS inh 106, TIM10 inh 60 (no result: PfHsp90 yeast 2) | TIM10 conf 60
COc1ccc(-c2nn(-c3ccccc3)cc2C(=O)NC(=S)N2CCOCC2)cc1OC	none (no result: PfHsp90 yeast 2, SKKanGAS inh)
CCN(Cc1ccccc1)S(=O)(=O)c1c(C)[nH]c(C)c1C(=O)N1CCCC1	TIM10 inh 52.5 | TIM10 conf inactive
CC(C)CCNC(=O)c1ccc(C2SCC(=O)N2Cc2ccco2)cc1 (configuration not stated)	TIM10 inh 53.6 | TIM10 conf inactive
CN(C)S(=O)(=O)c1cc(NC(=O)COC(=O)CC2CC3CCC2C3)ccc1Cl (configuration not stated)	none (no result: SKKanGAS inh)
CC(C)(C)c1ccc(OCC(=O)NNC(=S)NC(=O)c2ccccc2[N+](=O)[O-])c(Br)c1	SKKanGAS inh 99.9, TIM10 inh 48.7 | TIM10 conf 43.8
Cc1ccc2c(Cl)cc(Cl)c(OCC(=O)OCC(=O)Nc3ccc(C#N)cc3)c2n1	none
COc1cccc(C(=O)N/N=C(/c2ccccc2)c2ccccn2)c1	SKKanGAS inh 55.7, TIM10 inh 40.1 | TIM10 conf inactive
COc1ccc(CCNC(=O)COC(=O)Cn2cnc3ccccc3c2=O)cc1	none
CCOc1ccccc1NC(=O)C(OC(=O)c1ccc(CC)cc1)c1ccccc1 (configuration not stated)	none
O=C(COc1ccccc1F)OCC(=O)c1ccc([N+](=O)[O-])cc1	none (no result: SKKanGAS inh)
O=C(CCS(=O)(=O)c1ccccc1)Nc1ncc([N+](=O)[O-])s1	TIM10 inh 41 | TIM10 conf 33
Cc1ccccc1C1=N/C(=C/c2cccs2)C(=O)O1	TIM10 inh 51.1 (no result: PfHsp90 yeast 2) | TIM10 conf inactive
CCc1nc(Nc2ccc3c(c2)OCCO3)c2oc3ccccc3c2n1	none
COc1ccc(C(=O)NCCc2ccccn2)cc1S(=O)(=O)Nc1ccc(Br)cc1	none (no result: SKKanGAS inh)
Cc1ccc(S(=O)(=O)N2CCC(C(=O)NCC(C)(C)N3CCOCC3)CC2)c(C)c1	none (no result: SKKanGAS inh)
O=C(Nc1ccc(Cl)c(S(=O)(=O)N2CCCC2)c1)c1nn(CCO)c(=O)c2ccccc12	none (no result: SKKanGAS inh)
COc1cc(NC(=S)Nc2cccc(C)n2)cc(OC)c1OC	TIM10 inh 46.7 | TIM10 conf 30.2
CC(C)CCNC(=O)c1cn(CC(C)C)c(=O)c2c1c1ccccc1n2C	none
NC(=O)CC[C@H](NC(=O)OCc1ccccc1)C(=O)OCc1ccc(Cl)cc1	TIM10 inh 45.5 | TIM10 conf inactive
Cc1cc(OCc2cccc(S(=O)(=O)N3CCOCC3)c2)ccc1Cl	TIM10 inh 49.5 (no result: SKKanGAS inh) | TIM10 conf inactive
CN(C)c1ccc(N=Nc2ccccc2C(=O)OCC(=O)N2CCCCCC2)cc1	TIM10 inh 40.3 | TIM10 conf inactive
CCC(CC)NC(=O)Nc1cccc(C)c1C	none
Cc1cc(-c2nn3c(-c4ccccc4)nnc3s2)c2ccccc2n1	none
C=C(C)COc1ccc(-c2[nH]ncc2-c2ccc(Br)cc2)c(O)c1	SKKanGAS inh 64.7, TIM10 inh 49.2 | TIM10 conf inactive
CC(=O)Nc1ccc(NC(=O)C(C)OC(=O)CCSc2ccccc2Cl)cc1 (configuration not stated)	TIM10 inh 97 (no result: SKKanGAS inh) | TIM10 conf inactive
Cn1c(=O)c2c(SCC(=O)NCCc3ccccc3)nc(C3CC3)nc2n(C)c1=O	none (no result: PfHsp90 yeast 2)
COc1cc(C(=O)N(C)CC2CCN(CCc3cccc(C(F)(F)F)c3)CC2)ccc1C	none
CC(=O)Oc1ccc2ccccc2c1C(NC(=O)Cc1ccccc1)c1ccc(Cl)cc1 (configuration not stated)	TIM10 inh 40 | TIM10 conf inactive
COc1ccc(CCNC(=O)CSc2nc(=O)n3cccc(C)c3n2)cc1OC	none
COc1ccccc1N1CCN(C(=O)c2ccc([N+](=O)[O-])s2)CC1	TIM10 inh 42.8 | TIM10 conf inactive
COCCCNc1nc(N)c([N+](=O)[O-])c(N2CCCCCC2)n1	none
Cc1nc2ccccc2c(=O)n1/N=C/c1ccccc1O	none
COc1cc2cc(C(=O)N3CCN(Cc4ccc5c(c4)OCO5)CC3)[nH]c2cc1OC	none
COc1ccccc1C(=O)NCCC(=O)N(C)Cc1ccc(C)o1	none
O=C(Nc1ccc2nc(-c3ccccc3)[nH]c2c1)c1ccco1	TIM10 inh 50 (no result: PfHsp90 yeast 2) | TIM10 conf inactive
O=C(Nc1nccs1)c1csc2c1CCCC2	TIM10 inh 56.9 | TIM10 conf 43.9
CN1CCC(NC(=O)NC2CCCCC2)CC1	none
CC(OC(=O)Cc1c[nH]c2ccccc12)C(=O)N(C)c1ccccc1 (configuration not stated)	none

From PubChem
